Experimental data: PubChem BioAssay (NCI)
Compounds without any hit were thinned out: in the full panel of roughly 83,000, 20% have a hit.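 Note: values are percent growth. 100 is the growth of untreated cells, values between 100 and 0 indicate rising inhibition; between -100 and 0 indicates cell death.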 Calls of active or inactive are those of the source. Rule for the calls: active = growth percent below 10; inactive = the rest.

Key:
Assay in all cases: NCI-60 one-dose screen, 48 h (100 = growth as untreated, 0 = no growth, -100 = all killed)
Settings in all cases: 10 µM unless noted
[1] = test system: DU-145 prostate
[2] = test system: K-562 leukemia
[3] = test system: MALME-3M melanoma
[4] = test system: MDA-MB-231 breast
[5] = test system: RXF 393 renal
[6] = test system: SF-268 CNS
[7] = test system: SF-295 CNS
[8] = test system: SF-539 CNS
[9] = test system: UACC-257 melanoma
[10] = test system: M14 melanoma

Measured: growth

Cc1[nH]c(C(=O)Nc2ccccc2OC2CCNC2)c(Cl)c1Cl (stereo not given)
inactive: [1] 93.5% | [2] 52.2% | [3] 97.5% | [4] 54.4% | [5] 76.8% | [6] 75.7% | [7] 95.5% | [8] 85.6% | [9] 107% | [10] 98.5%

CCOC(=O)c1cc(C(=O)c2cc(OC)cc(OC)c2)n2ccccc12
active: [10] 3.55%
inactive: [1] 53.8% | [2] 15.8% | [3] 31.8% | [4] 55.8% | [5] 49.6% | [6] 46.8% | [7] 26.1% | [8] 44.8% | [9] 43.9%

CN1/C(=C/C=C/c2n(Cc3ccc4ccccc4c3)c(Cl)c(Cl)[n+]2Cc2ccc3ccccc3c2)Oc2ccccc21
active: [1] -86.6% | [3] -97.1% | [4] -94% | [5] -88.2% | [6] -69.4% | [7] -68.4% | [8] -94% | [9] -77.9% | [10] -77%
inactive: [2] 89.4%

O=C(OCC(O)(CO)C(=O)NC12CC3CC(CC(C3)C1)C2)c1ccc(Cl)cc1 (stereo not given)
inactive: [1] 108% | [2] 91.4% | [3] 103% | [4] 101% | [5] 101% | [6] 99.7% | [7] 93.1% | [8] 107% | [9] 99.2% | [10] 98.7%

CCOC(=O)c1c(C)n2c(=O)cc(C)c3c(OC(C)=O)c(OC(C)=O)cc1c32
inactive: [1] 67.3% | [2] 22.3% | [3] 75% | [4] 86.7% | [5] 73.8% | [6] 49.6% | [7] 94.8% | [8] 72.1% | [9] 108% | [10] 83.2%

Nc1nc(Nc2ccc([N+](=O)[O-])cc2O)nc(C(Cl)(Cl)Cl)n1
inactive: [1] 97.3% | [2] 28.7% | [3] 84.9% | [4] 86.9% | [5] 76.1% | [6] 64.4% | [7] 93.2% | [8] 58% | [9] 85.7% | [10] 74.6%

COc1ccc(-c2cc(-c3ccc(N(C)C)cc3)nc(NC(=O)c3cccnc3)n2)cc1
inactive: [1] 99.5% | [2] 93.3% | [3] 120% | [4] 93.8% | [5] 107% | [6] 90.6% | [7] 104% | [8] 94.3% | [9] 120% | [10] 124%

CCCc1cc(CCC)n2nc(N)nc2n1
inactive: [1] 117% | [2] 121% | [3] 116% | [4] 125% | [5] 102% | [6] 110% | [7] 96.4% | [8] 112% | [9] 118% | [10] 111%

C#CC#CC#CC#CC#CC#CC#CC#CC[C@@H]1OC[C@H](COC(=O)O[C@@H](C(=O)O[C@H]2C[C@@]3(O)[C@@H](OC(=O)c4ccccc4)[C@@H]4[C@]5(OC(C)=O)CO[C@@H]5C[C@H](O)[C@@]4(C)C(=O)[C@H](OC(C)=O)C(=C2C)C3(C)C)[C@@H](NC(=O)c2ccccc2)c2ccccc2)O1
inactive: [1] 24.4% | [2] 15.8% | [3] 43.7% | [4] 45.3% | [5] 22.7% | [6] 51.7% | [7] 25.3% | [8] 30.2% | [9] 55.7% | [10] 18.6%

CC(C)(C#N)c1cc(C(=O)Nc2cc(Nc3ncccc3-c3ncnc4nc[nH]c34)ccc2F)cc(C(F)(F)F)c1
active: [2] 5.56% | [3] 2.06% | [10] 6.18%
inactive: [1] 66% | [4] 18.3% | [5] 91.7% | [6] 66.2% | [7] 74.5% | [8] 32.1% | [9] 12%

CCOC(=O)C1=C(c2ccccc2)N=C2N(c3ccccc3)N=C(C(C)=O)N2C1c1ccc(Br)cc1 (stereo not given)
inactive: [1] 101% | [2] 86.9% | [3] 97.3% | [4] 89.2% | [5] 66.8% | [6] 92.6% | [7] 90.3% | [8] 96.3% | [9] 93.4% | [10] 100%

COC(=O)CNC(=O)c1ccc(NC(=O)c2[nH]c(C)c(Cl)c2Cl)c(O[C@H]2CCNC2)c1
inactive: [1] 110% | [2] 90.7% | [3] 109% | [4] 105% | [5] 111% | [6] 102% | [7] 105% | [8] 98% | [9] 103% | [10] 107%

N/C(=N\c1nc2ccccc2s1)NC(=O)Nc1ccccc1
active: [10] 7.51%
inactive: [1] 58.1% | [2] 10.8% | [3] 58.1% | [4] 31.6% | [5] 62.1% | [6] 57.5% | [7] 39% | [8] 26.9% | [9] 59%
